PubChem BioAssay AID2314 (National Center for Advancing Translational Sciences (NCATS), 2010)
Several values for one entry are separate records, joined by “and”; a condition that tells them apart may be missing. Equal values may be shown once. In all, about 300,000 compounds went through this assay and about 37,000 (12%) were called active. No stated cut-off is given here; in the data, active means max response mostly above about 13% (no sharp cut-off); inactive means mostly below about 14%. For the sample, actives were picked, then their nearest neighbours and some compounds at random.

Assay: Cycloheximide Counterscreen for Small Molecule Inhibitors of Shiga Toxin; further: read at 38.3 µM for the half of the compounds with a filed dose; 0% is about no effect
Settings: cell reporter, cycloheximide protein synthesis inhibition counterscreen; stronger effect = higher value
With `COc1ccc(C(=O)NC(=S)Nc2ccc(N3CCCC3)cc2)cc1OC` the max response was -0.974% (inactive). For `Cc1cc(C(=O)NNC(=S)Nc2ccccc2C)cs1`, the max response was 34.5% (active). With `CN(C)C(=S)Nc1ccc(Br)cc1Cl` the max response was -1.09% (inactive). With `CC12CN(NC(=O)c3ccc(Cl)cc3)C3(C#N)CC1CCC23C` (centres undefined) the max response was -3.78% (inactive). In the case of `Cc1cc(F)ccc1NC(=S)NCCc1ccccc1`, the max response is reported as 5.78% (inactive). In the case of `CCC(C)NC(=O)c1cc(Cl)ccc1OC` (centres undefined), the max response is reported as 5.03% (inactive). With `CCc1ccc(C(=O)NN=C2CCCCCC2)s1` the max response was 33% (active). In the case of `O=C(c1ccc(S(=O)(=O)N2CCCC2)cc1)N1CCN(c2ccccc2F)CC1`, the max response is reported as -1.05% (inactive). In the case of `CC1(C(=O)N/N=C/c2cc3c(cc2Br)OCO3)CC1(Br)Br` (centres undefined), the max response is reported as 4.29% (inactive). With `Cc1c(NC(=O)c2coc(=O)c(Br)c2)c(=O)n(-c2ccccc2)n1C` the max response was 10.1% (inactive). For `CN1CCc2ccccc2C1Cc1ccccc1NC(=O)c1sc2ccccc2c1Cl` (centres undefined), the max response was 5.79% (inactive). In the case of `CC(=O)NCC(=O)N(C)C(C(=O)Nc1ccc2c(c1)OCCO2)c1ccccc1` (centres undefined), the max response is reported as -1.79% (inactive). For `O=C(OCc1nc2ccccc2[nH]1)C1CCCCC1`, the max response was 16.3% (active). In the case of `O=C1c2ccccc2C(=O)N1CCc1nn[nH]n1`, the max response is reported as -3.78% (inactive). With `Cc1cc(-c2cccs2)nc(-n2cccc2)n1` the max response was 16.4% (inactive). In the case of `O=c1[nH]c(CN2CCOCC2)nc2cc(Cl)ccc12`, the max response is reported as 13% (active). With `Cc1ccccc1C(=O)N1CCC(C(=O)Oc2ccc(C#N)cc2)CC1` the max response was -2.38% (inactive). In the case of `O=C(CC(c1ccccc1)c1ccccc1)NCC(O)c1ccc([N+](=O)[O-])cc1` (centres undefined), the max response is reported as -4.98% (inactive). With `COc1ccc(-c2nn(CCC#N)cc2C(=O)Nc2ccc(C(C)=O)cc2)cc1` the max response was 18.3% (active). In the case of `Cc1nnnn1/C(=C\c1ccccc1)C(=O)OCC(=O)N1CC2(C)CC1CC(C)(C)C2` (centres undefined), the max response is reported as -5.53% (inactive). For `COc1cc2c3c(c1)/C(=C1/SC(=S)NC1=O)C(=O)N3C(C)(C)C=C2C`, the max response was -0.91% (inactive). With `N/C(=N\OC(=O)CCc1ccccc1)c1cccnc1` the max response was 27.3% (active). With `Cc1ccc(N2C(=O)C3C4C=CC(CC4)C3C2=O)cc1Br` (centres undefined) the max response was 0.748% (inactive). For `CC(=O)Oc1ccc2c(C)c(CC(C)O)c(=O)oc2c1` (centres undefined), the max response was -8.36% (inactive). For `COc1ccc(NC(=O)N2CCC(Cc3ccccc3)CC2)cc1`, the max response was 19.5% (active). With `O=C(NC1CCN(Cc2ccccc2)CC1)c1c(F)cccc1F` the max response was -3.43% (inactive). In the case of `COC(=O)c1sc(NC(=O)c2csc3c2CCCC3)nc1C`, the max response is reported as 52.4% (active). In the case of `O=C(Nc1ncc([N+](=O)[O-])s1)C1COc2ccccc2O1` (centres undefined), the max response is reported as 49.4% (active). In the case of `c1n[nH]c(NCc2ccc3c(c2)OCO3)n1`, the max response is reported as -1.69% (inactive). In the case of `C#CCOc1ccc(/C=C2/C(=O)NN(c3ccccc3)C2=O)cc1OC`, the max response is reported as -3.05% (inactive). With `CC(C)C[C@H](NC(=O)C1CC(=O)N(c2ccc3c(c2)OCCO3)C1)C(=O)NC1CCCC1` (some centres undefined) the max response was 6.36% (inactive). With `COc1ccccc1N1CC(C(=O)Nc2nnc(SCC(=O)NC(C)C)s2)CC1=O` (centres undefined) the max response was -0.494% (inactive). For `COc1ccc2c(Cl)c(C(=O)NCc3ccco3)sc2c1`, the max response was 76.1% (active). In the case of `Cc1cc2oc(=O)cc(CN3CCN(S(=O)(=O)c4cccs4)CC3)c2cc1C(C)C`, the max response is reported as -2.14% (inactive). In the case of `COc1ccccc1Nc1ncnc2c1oc1ccccc12`, the max response is reported as 22.8% (active). For `CCN1C(=O)c2cccc3c(S(=O)(=O)Nc4ccccc4O)ccc1c23`, the max response was 9.32% (inactive). In the case of `COC(=O)c1c(NC(=O)CN2C(=O)NC(CCc3ccccc3)C2=O)sc2c1CCCCC2` (centres undefined), the max response is reported as -2.51% (inactive). For `Cc1ccc(C)c(NC(=O)CCC(=O)NNC(=O)c2cccs2)c1`, the max response was 5.25% (inactive). For `O=C(Nc1ccc(N2CCOCC2)cc1)c1ccc(-c2ccccc2[N+](=O)[O-])o1`, the max response was 21.5% (inactive). In the case of `COc1ccc(C)cc1NC(=O)NCCCCc1ccccc1`, the max response is reported as 7.65% (inactive). With `CCN1CCN(C(=O)Cn2nc(C)n3c(cc4c(OC)cccc43)c2=O)CC1` the max response was 1.35% (inactive). In the case of `COc1ccccc1/C=C1\SC(=O)N(CCC(=O)N(C)C2CCS(=O)(=O)C2)C1=O` (centres undefined), the max response is reported as 7.79% (inactive). For `Cc1[nH]c(=O)c(C(=O)/C=C/c2ccccc2)c2c1CCCC2`, the max response was -1.39% (inactive). In the case of `CN(C)S(=O)(=O)c1ccc(NC(=O)COC(=O)c2n[nH]c3ccccc23)cc1`, the max response is reported as -0.614% (inactive). With `O=C1c2ccccc2C(=O)c2c1cccc2N1CCN(Cc2ccccc2)CC1` the max response was 1.13% (inactive). In the case of `CC(C)CCNC(=O)c1ccc2c(Cl)c3c(nc2c1)CCC3`, the max response is reported as 48.4% (active). In the case of `COc1ccc(/C=N/Nc2nc(-c3ccc(C)cc3)c(C#N)c(=O)[nH]2)cc1`, the max response is reported as -2.53% (inactive). In the case of `Cc1nc2ccccc2c(=O)n1NC(=O)c1ccccc1`, the max response is reported as -1.37% (inactive). For `COc1ccc(CCNC(=O)Cc2ccc(C)cc2)cc1OC`, the max response was 0.685% (inactive). In the case of `COc1ccc(NC(=O)C/C(C)=N/NC(=O)c2cnccn2)cc1Cl`, the max response is reported as 53.7% (active). With `CCCc1ccc(OCc2ccc(C(=O)N/N=C/c3cccc([N+](=O)[O-])c3)o2)c(OC)c1` the max response was -2.18% (inactive). For `Oc1ccc(Cl)cc1C1C=C(c2ccc3c(c2)OCO3)NC(c2c(F)cccc2Cl)N1` (centres undefined), the max response was 59.8% (active). With `CC1(C)OC(=O)N2CCc3ccccc3C21C` (centres undefined) the max response was -1.95% (inactive). With `CCCCN1C(=O)/C(=C2/C=CC=CN2C)SC1=S` the max response was 18.7% (active). For `Nc1ncc(CN2CCCC(C(=O)Nc3ccc(-c4ccco4)cc3)C2)cn1` (centres undefined), the max response was -1.66% (inactive). With `CCCCC(C(=O)OCC(=O)c1ccc(OC)cc1)N1C(=O)c2ccccc2C1=O` (centres undefined) the max response was 1.39% (inactive). With `CCC1(CC)C(=O)C2=C3C1[C@H](C(=O)OC)C=C(C(=O)OC)C[C@H]3[C@H]1C(=O)N(Cc3ccccc3)C(=O)[C@H]1[C@H]2C` (some centres undefined) the max response was -3.02% (inactive). With `Cc1ccc(Nc2nnc(SCC(=O)c3cc4ccccc4o3)s2)cc1C` the max response was 10.2% (inactive). For `CCOC(=O)c1sc(NC(=O)CSc2nc(C)cc(C(F)(F)F)n2)c(C#N)c1C`, the max response was 1.11% (inactive). With `CCCCc1nc(SCC(=O)Nc2nnc(C(C)C)s2)n[nH]1` the max response was 26.4% (inactive). For `O=C(CCn1nnc2ccccc21)OCC(=O)c1ccc([N+](=O)[O-])cc1`, the max response was -6.28% (inactive). For `CN(C)/C=N/c1cc(=O)n(C)c(=O)n1CC1CC1`, the max response was -3.74% (inactive). For `COc1cccc(/C=C/C(=O)Nc2ccc3c(c2)OCCO3)c1`, the max response was 51.1% (active). For `COC(=O)c1ccc(/C=N/NC(=O)C(=O)N2CCCCCC2)cc1`, the max response was -2.86% (inactive). For `CCCCCn1c(=O)[nH]c2cc(C(=O)NCCCN3CCCCC3C)ccc2c1=O` (centres undefined), the max response was -2.4% (inactive). For `O=C(Nc1ccccc1)Nc1ccccc1C(=O)NCc1ccco1`, the max response was 12.3% (active). For `CCc1ccc(NC(=O)Cn2nnc(C(=O)NCc3ccc4c(c3)OCO4)c2N)cc1`, the max response was -3.61% (inactive). With `CCCC[C@]12Cc3cc(OC)c(OC)cc3C(O1)C1=C(CC3(CCCCC3)OC1=O)O2` the max response was -1.97% (inactive). In the case of `CSCCC(Nc1nc2ccccc2s1)C(=O)O` (centres undefined), the max response is reported as -2.31% (inactive). With `CCOc1ccccc1NC(=O)CCS(=O)(=O)c1cccc2nsnc12` the max response was -6.23% (inactive). With `O=c1oc2ccccc2c(CNc2ccccc2)c1[N+](=O)[O-]` the max response was -2.06% (inactive). For `COc1ccc(C)cc1NC(=O)NCc1ccccn1`, the max response was -3.22% (inactive). For `CCCCC(c1nnnn1CS(=O)(=O)c1ccc(C)cc1)N1CCC(C(N)=O)CC1` (centres undefined), the max response was -6.32% (inactive). In the case of `O=C(CS(=O)(=O)c1ccccc1)Nc1ccc(S(=O)(=O)Nc2ccccn2)cc1`, the max response is reported as -1.21% (inactive). With `Cn1cccc1Cc1nnc(SCC(=O)NCc2ccc3c(c2)OCO3)n1CCc1ccccc1` the max response was 1.14% (inactive). With `Cc1ccc(N(C(=O)C(F)(F)F)C(C(=O)NC2CCCCC2)c2ccncc2)cc1C` (centres undefined) the max response was -3.75% (inactive). With `CCc1cc(C(=O)c2ccc(OC)cc2)c(NC(=O)CN2CCN(C)CC2)s1` the max response was -1.85% (inactive). For `Cc1ccc2cc3cc(C(=O)N4CCCCCC4)oc3nc2c1`, the max response was 43.7% (active). For `CNC(=O)COC(=O)c1cc(-c2ccc(OC)cc2)nc2ccccc12`, the max response was 10.9% (inactive). With `COC(=O)Cc1ccc(N(Cc2ccccc2F)S(=O)(=O)c2ccc(Br)cc2)cc1` the max response was -4.43% (inactive). For `Clc1ccc(CN2CCCCCC2)cc1Cl`, the max response was -3.66% (inactive). For `O=C(CCS(=O)(=O)c1ccc(Br)cc1)NCCc1ccc(Cl)cc1`, the max response was -3.3% (inactive). In the case of `CCOC(=O)c1c(NC(=O)C2CCN(S(=O)(=O)c3ccc(Cl)cc3)CC2)sc2c1CCCC2`, the max response is reported as 25.4% (active). In the case of `Cc1noc(C)c1S(=O)(=O)Nc1cc(C(F)(F)F)ccc1N1CCOCC1`, the max response is reported as 1.06% (inactive). With `N#Cc1c(-c2ccccc2)nc(SCc2ccc([N+](=O)[O-])cc2)[nH]c1=O` the max response was -1.84% (inactive). With `CC(C)(C)SCCSC1=CC(=O)CC(c2ccccc2)C1` (centres undefined) the max response was 48.7% (active). With `COc1ccccc1CNC(=O)c1ccc(CS(=O)(=O)c2ccccc2)o1` the max response was -1.73% (inactive). In the case of `CCN1C(=NCCc2cccnc2)N[C@@H](c2ccccc2)[C@H](C(=O)OC)[C@H]1C`, the max response is reported as 3.2% (inactive) and 1.95% (inactive). In the case of `Cc1ccc(N2C(=O)CN=C2Nc2nc(C)cc(C)n2)cc1`, the max response is reported as -2.81% (inactive). With `COc1ccc(OC)c(C2C3=C(N=c4s/c(=C\c5cccc(O)c5)c(=O)n42)c2ccccc2CC3)c1` (centres undefined) the max response was -1.53% (inactive). With `CCc1ccc(C(=O)COC(=O)c2ccco2)cc1` the max response was 42.3% (active). In the case of `COCCOC(=O)c1sc(=S)n(CCOC)c1N`, the max response is reported as -1.77% (inactive). In the case of `CCOc1cc(N2CCOCC2)c(OCC)cc1NC(=O)c1ccc(C)s1`, the max response is reported as -4.86% (inactive). In the case of `NS(=O)(=O)c1ccc(CCNC(=O)c2ccc(Cl)cc2[N+](=O)[O-])cc1`, the max response is reported as -2.71% (inactive).
